Reference: PubChem BioAssay AID1159580 (chemical genetic matrix, 2015)
Screen size: about 5,500 compounds; about 2,000 (36%) were called active. Inconclusive results (about 18%) are left out. Cut-off read from the data, not from the text of the source: active = normalized growth mostly below about 0.91 (no sharp cut-off); inconclusive = no clear call, values can overlap the other calls; inactive = mostly above about 0.92. Some of the results follow.

Assay: chemical genetic growth profiling, strain panel (AID 1159580);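 note: tested at 20 µM; growth read once vehicle control cultures reached saturation at 30 °C; 1 = growth at the plate median or of vehicle wells; lower values mean less growth of the strain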
Conditions: S. cerevisiae deletion strains, growth OD

Measured: normalized growth

CCCOc1ccc(C(=O)OCCN(CC)CC)cc1N
inactive: locus YAL021C, strain ccr4, hits give low values 0.979 | locus YAL026C, strain drs2, hits give low values 1.01 | locus YAL030W, strain snc1, hits give low values 1 | locus YBL061C, strain skt5, hits give low values 1 | locus YBR009C, strain hhf1, hits give low values 1.03 | locus YBR023C, strain chs3, hits give low values 1.02 | locus YBR171W, strain sec66, hits give low values 1.02 | locus YBR231C, strain swc5, hits give low values 1.01 | locus YBR279W, strain paf1, hits give low values 1.01 | locus YCL011C, strain gbp2, hits give low values 1 | locus YCL016C, strain dcc1, hits give low values 1 | locus YCL061C, strain MRC1, hits give low values 1 | locus YCL069W, strain vba3, hits give low values 0.999 | locus YCR088W, strain abp1, hits give low values 1.01 | locus YDL005C, strain med2, hits give low values 1.01 | locus YDL040C, strain nat1, hits give low values 1 | locus YDR001C, strain nth1, hits give low values 1 | locus YDR069C, strain doa4, hits give low values 1.01 | locus YDR137W, strain rgp1, hits give low values 1.04 | locus YDR159W, strain sac3, hits give low values 1.02 | locus YDR195W, strain ref2 0.964 | locus YDR297W, strain sur2, hits give low values 1 | locus YDR334W, strain swr1, hits give low values 0.995 | locus YDR335W, strain msn5, hits give low values 1 | locus YDR392W, strain spt3, hits give low values 1.02 | locus YEL003W, strain gim4, hits give low values 1.01 | locus YEL037C, strain rad23, hits give low values 0.979 | locus YEL061C, strain CIN8 (second series), hits give low values 1 | locus YER015W, strain faa2, hits give low values 1.03 | locus YER016W, strain bim1, hits give low values 1 | locus YER111C, strain swi4, hits give low values 0.999 | locus YER155C, strain BEM2 (second series), hits give low values 1 | locus YFR010W, strain ubp6, hits give low values 0.996 | locus YGL167C, strain pmr1, hits give low values 1.01 | locus YGL173C, strain kem1, hits give low values 1 | locus YGL227W, strain vid30, hits give low values 1 | locus YGL240W, strain doc1, hits give low values 1.02 | locus YGL253W, strain hxk2, hits give low values 1.01 | locus YHR013C, strain ard1, hits give low values 1.01 | locus YHR027C, strain rpn1, hits give low values 1 | locus YHR030C, strain SLT2, hits give low values 1.05 | locus YHR079C, strain IRE1, hits give low values 1.04 | locus YHR142W, strain chs7, hits give low values 0.981 | locus YJL092W, strain hpr5, hits give low values 1 | locus YJL095W, strain BCK1 (second series), hits give low values 1 | locus YJL095W, strain BCK1, hits give low values 1 | locus YJL115W, strain asf1, hits give low values 1 | locus YJL129C, strain trk1, hits give low values 0.995 | locus YJL154C, strain vps35, hits give low values 1.01 | locus YJL164C, strain tpk1, hits give low values 0.999 | locus YJL166W, strain qcr8, hits give low values 1 | locus YJL187C, strain SWE1, hits give low values 1 | locus YJR066W, strain TOR1, hits give low values 0.972 | locus YKL160W, strain elf1, hits give low values 0.989 | locus YKR026C, strain gcn3, hits give low values 0.984 | locus YKR091W, strain srl3, hits give low values 1 | locus YLL001W, strain dnm1, hits give low values 1.01 | locus YLL026W, hits give low values 1.01 | locus YLL041C, strain sdh2, hits give low values 0.998 | locus YLR027C, strain aat2, hits give low values 1 | locus YLR113W, strain HOG1, hits give low values 0.968 | locus YLR221C, strain rsa3, hits give low values 1 | locus YLR258W, strain gsy2, hits give low values 1.01 | locus YLR262C, strain YPT6 (second series), hits give low values 1.01 | locus YLR320W, strain mms22, hits give low values 1.02 | locus YLR342W, strain FKS1, hits give low values 0.999 | locus YLR357W, strain rsc2, hits give low values 1.01 | locus YLR370C, strain arc18, hits give low values 1.01 | locus YLR384C, strain iki3, hits give low values 1 | locus YML120C, strain ndi1, hits give low values 1.01 | locus YMR058W, strain fet3, hits give low values 1.01 | locus YMR125W, strain sto1, hits give low values 1.02 | locus YMR129W, hits give low values 1.01 | locus YMR205C, strain PFK2, hits give low values 1.04 | locus YMR231W, strain pep5, hits give low values 1 | locus YNL071W, strain lat1, hits give low values 1 | locus YNL183C, strain NPR1, hits give low values 0.966 | locus YNL209W, strain ssb2, hits give low values 1 | locus YNL248C, strain rpa49, hits give low values 0.971 | locus YNL322C, strain KRE1 (second series), hits give low values 1.01 | locus YNR049C, strain mso1, hits give low values 1 | locus YOR001W, strain rrp6, hits give low values 0.984 | locus YOR070C, strain gyp1, hits give low values 1.02 | locus YOR080W, strain dia2, hits give low values 1 | locus YOR083W, strain WHI5, hits give low values 0.986 | locus YOR106W, strain vam3, hits give low values 0.994 | locus YOR231W, strain MKK1, hits give low values 1.03 | locus YOR265W, strain rbl2, hits give low values 1 | locus YOR270C, strain vph1, hits give low values 1.04 | locus YOR290C, strain snf2, hits give low values 1.01 | locus YPL051W, strain arl3, hits give low values 0.997 | locus YPL078C, strain atp4, hits give low values 0.98 | locus YPL106C, strain sse1, hits give low values 1.01 | locus YPL240C, strain hsp82, hits give low values 0.988 | locus YPL256C, strain CLN2, hits give low values 1.02
